In PubChem BioAssay (NCI):
The panel holds about 83,000 compounds, 20% with a hit somewhere; the sample as a whole holds those more often.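 Interpretation: 100, growth as untreated; towards 0, rising growth inhibition; 0, no net growth; 0 to -100, cell death. Compounds scoring below 10 were considered active.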 The source made the active and inactive calls.

How the values were obtained:
Assay in all cases: NCI-60 one-dose screen, 48 h (100 = growth as untreated, 0 = no growth, -100 = all killed)
Conditions in all cases: 10 µM unless noted
NCI-H23 lung = tested on: NCI-H23 lung
NCI-H322M lung = tested on: NCI-H322M lung
HOP-62 NSCLC = tested on: HOP-62 NSCLC
NCI-H460 lung = tested on: NCI-H460 lung
HOP-92 NSCLC = tested on: HOP-92 NSCLC
NCI-H522 lung = tested on: NCI-H522 lung
A549/ATCC NSCLC = tested on: A549/ATCC NSCLC
786-0 renal = tested on: 786-0 renal
COLO 205 colon = tested on: COLO 205 colon
DU-145 prostate = tested on: DU-145 prostate
K-562 leukemia = tested on: K-562 leukemia
MALME-3M melanoma = tested on: MALME-3M melanoma
MDA-MB-231 breast = tested on: MDA-MB-231 breast
SF-268 CNS = tested on: SF-268 CNS
SF-295 CNS = tested on: SF-295 CNS
SF-539 CNS = tested on: SF-539 CNS
M14 melanoma = tested on: M14 melanoma
RXF 393 renal = tested on: RXF 393 renal
UACC-257 melanoma = tested on: UACC-257 melanoma

Measured: growth

Cc1cc(O)c2c(c1)C1OC(=O)CCCCCN1C1=C2C(=O)c2cccc(OC3CC(O)C(O)C(C)O3)c2C1=O (stereo not given)
inactive: NCI-H23 lung 79.8% | NCI-H322M lung 94.7% | HOP-62 NSCLC 123% | NCI-H460 lung 65.3% | HOP-92 NSCLC 134% | NCI-H522 lung 34.1% | A549/ATCC NSCLC 59.9% | 786-0 renal 101% | COLO 205 colon 53.3% | DU-145 prostate 57.2% | K-562 leukemia 28.3% | MALME-3M melanoma 40.6% | MDA-MB-231 breast 32.7% | SF-268 CNS 90.8% | SF-295 CNS 93.9% | SF-539 CNS 83.5% | M14 melanoma 66.6%

COc1ccc(Br)cc1NC(=O)Nc1cccc2c1ccn2Cc1ccnc(N)c1
active: HOP-62 NSCLC -44.7% | HOP-92 NSCLC -7.4% | NCI-H522 lung -50.9% | COLO 205 colon -57.5% | K-562 leukemia 4.41% | MDA-MB-231 breast -2.75% | SF-295 CNS -6.47% | M14 melanoma -30.2%
inactive: NCI-H23 lung 55.1% | NCI-H322M lung 32.7% | NCI-H460 lung 14.6% | A549/ATCC NSCLC 18.9% | 786-0 renal 31.2% | DU-145 prostate 58.7% | MALME-3M melanoma 42.1% | RXF 393 renal 16.3% | SF-268 CNS 47.5% | SF-539 CNS 27.5% | UACC-257 melanoma 32.5%

Cn1cnc(-c2cc3nccc(Oc4ccc(NC(=S)NC(=O)Cc5ccccc5)cc4F)c3s2)c1
active: K-562 leukemia 6.69%
inactive: NCI-H23 lung 72.5% | NCI-H322M lung 108% | HOP-62 NSCLC 78.9% | NCI-H460 lung 93.5% | HOP-92 NSCLC 50.2% | NCI-H522 lung 41.5% | A549/ATCC NSCLC 53.9% | 786-0 renal 98.1% | COLO 205 colon 89% | DU-145 prostate 104% | MALME-3M melanoma 86.3% | MDA-MB-231 breast 81.2% | RXF 393 renal 87.1% | SF-268 CNS 84.3% | SF-295 CNS 52.5% | SF-539 CNS 58.7% | UACC-257 melanoma 60.5% | M14 melanoma 96.5%

O=C(NOCCO)c1cc(CN2OCCCC2=O)c(F)c(F)c1Nc1ccc(I)cc1F
active: HOP-92 NSCLC -20% | COLO 205 colon 5.72% | MALME-3M melanoma -2.48% | UACC-257 melanoma -13.2% | M14 melanoma 9.12%
inactive: NCI-H23 lung 22.7% | NCI-H322M lung 15.4% | HOP-62 NSCLC 36.8% | NCI-H460 lung 59.4% | NCI-H522 lung 45.8% | A549/ATCC NSCLC 28.9% | 786-0 renal 64.6% | DU-145 prostate 56.7% | K-562 leukemia 31.2% | MDA-MB-231 breast 32.2% | RXF 393 renal 24.9% | SF-268 CNS 67.5% | SF-295 CNS 71.6% | SF-539 CNS 55.4%

COc1ccc(Cl)c(Nc2nc3ccccc3nc2NS(=O)(=O)c2cccc(NC(=O)C(C)(C)N)c2)c1
active: HOP-92 NSCLC -1.2% | RXF 393 renal -10.2%
inactive: NCI-H23 lung 64.5% | NCI-H322M lung 35.1% | HOP-62 NSCLC 39.4% | NCI-H460 lung 38% | NCI-H522 lung 49% | A549/ATCC NSCLC 32.4% | 786-0 renal 16.7% | COLO 205 colon 21.8% | DU-145 prostate 62.4% | K-562 leukemia 63.3% | MALME-3M melanoma 69.5% | MDA-MB-231 breast 68.3% | SF-268 CNS 49.8% | SF-295 CNS 12.2% | SF-539 CNS 13.7% | UACC-257 melanoma 56.9% | M14 melanoma 51.7%

CCc1cnn2c(NCc3ccc[n+]([O-])c3)cc(N3CCCC[C@H]3CCO)nc12
active: NCI-H23 lung -23.3% | NCI-H322M lung -0.876% | HOP-62 NSCLC -33.2% | NCI-H460 lung 1.82% | HOP-92 NSCLC -20.2% | NCI-H522 lung -42.2% | A549/ATCC NSCLC -13.4% | 786-0 renal 7.96% | COLO 205 colon -62.5% | DU-145 prostate 5.68% | K-562 leukemia 1.85% | MALME-3M melanoma -46.3% | MDA-MB-231 breast 2.67% | RXF 393 renal -64.6% | SF-268 CNS 3.65% | SF-295 CNS 3.11% | SF-539 CNS -48.1% | UACC-257 melanoma -42.4% | M14 melanoma -42.5%

Nc1ccc(S(=O)(=O)O)c2cc(S(=O)(=O)O)cc(O)c12
inactive: NCI-H23 lung 110% | NCI-H322M lung 117% | HOP-62 NSCLC 107% | NCI-H460 lung 108% | HOP-92 NSCLC 124% | NCI-H522 lung 103% | A549/ATCC NSCLC 104% | 786-0 renal 101% | COLO 205 colon 105% | DU-145 prostate 105% | K-562 leukemia 117% | MALME-3M melanoma 109% | MDA-MB-231 breast 106% | RXF 393 renal 114% | SF-268 CNS 111% | SF-295 CNS 110% | SF-539 CNS 95.8% | UACC-257 melanoma 109% | M14 melanoma 90.7%

Cc1c(Cn2c(C)nc3c(C(=O)O)cc(N4CCOCC4)cc32)cccc1C(F)(F)F
inactive: NCI-H23 lung 105% | NCI-H322M lung 98.8% | HOP-62 NSCLC 79% | NCI-H460 lung 102% | HOP-92 NSCLC 88.3% | NCI-H522 lung 62.9% | A549/ATCC NSCLC 89.7% | 786-0 renal 95.8% | COLO 205 colon 108% | DU-145 prostate 108% | K-562 leukemia 87.4% | MALME-3M melanoma 91.8% | MDA-MB-231 breast 110% | RXF 393 renal 27.3% | SF-268 CNS 88.6% | SF-295 CNS 75.1% | SF-539 CNS 113% | UACC-257 melanoma 79% | M14 melanoma 89%
